Tau fibril FP: tau fibrillization inhibition (FP) | K18 P301L tau heparin fibrillization, Alexa594 FP, 6 h | Potency, µM (titrated, usually from 57.7 µM), for the others: at the top dose activity, negative = inhibition, actives largely listed as inhibitors | AID 1468 | 280,000 compounds, 0.39% hits | P10636; further: nearly all actives have a fitted effect of over 55% in size
Target sequence (P10636 561-689 P618L limits assumed): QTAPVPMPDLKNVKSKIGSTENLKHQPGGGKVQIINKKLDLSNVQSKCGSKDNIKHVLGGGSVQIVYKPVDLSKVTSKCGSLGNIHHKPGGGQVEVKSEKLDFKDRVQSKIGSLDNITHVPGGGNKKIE
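Human K18 P301L fragment (15 uM unlabeled plus 0.24 uM Alexa 594-labeled) in 100 mM sodium acetate pH 7 with compound, aggregation induced by 20 uM heparin for 6 hr at 37 C. ThT (30 uM) added for 1 hr, then Alexa 594 FP read.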
Tau fluor counter: counter-screen for tau fibril formation inhibitors | AID 1463 | tau K18 P301L Alexa594 fluorescence, heparin fibrillization | Potency, µM (series often up to 57.7 µM), without a hit: at the highest dose activity change, negative = decrease | 280,000 compounds, 0.93% hits; further: nearly all actives have a fitted effect of over 55% in size
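Human tau K18 P301L (15 uM unlabeled, 0.24 uM Alexa 594-labeled) in 100 mM sodium acetate pH 7 with 20 uM heparin, 6 hr at 37 C. ThT 30 uM added, 1 hr ambient; Alexa 594 FP and total fluorescence read at 555/632 nm.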
Tau ThT inhib: inhibitors of human tau fibril formation, thioflavin T binding; P10636; recombinant tau K18 P301L, heparin-induced fibrillization, ThT fluorescence; Potency, µM (titrated, usually from 57.4 µM), for the others: top-dose activity, negative = inhibition, most hits filed as inhibitors; 270,000 compounds, 2.1% hits; further: nearly all actives have a fitted effect of over 55% in size
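Using a mix of unlabeled (15 uM) and Alexa 594-labeled (0.24 uM) tau K18 P301L, heparin-triggered fibrillization over 6 hr at 37 C was scored by ThT fluorescence.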
NPSR antagonist: antagonists of human neuropeptide S receptor cAMP signaling; Q6W5P4; CHO-NPSR cells, cAMP TR-FRET, antagonist mode; Potency, µM (top dose mostly 38.3 µM), inactives show at the top dose activity change, negative = inhibition, actives largely listed as inhibitors; 220,000 compounds, 1% hits; further: nearly all actives have a fitted effect of over 50% in size
Target sequence (Q6W5P4 whole entry, looked up): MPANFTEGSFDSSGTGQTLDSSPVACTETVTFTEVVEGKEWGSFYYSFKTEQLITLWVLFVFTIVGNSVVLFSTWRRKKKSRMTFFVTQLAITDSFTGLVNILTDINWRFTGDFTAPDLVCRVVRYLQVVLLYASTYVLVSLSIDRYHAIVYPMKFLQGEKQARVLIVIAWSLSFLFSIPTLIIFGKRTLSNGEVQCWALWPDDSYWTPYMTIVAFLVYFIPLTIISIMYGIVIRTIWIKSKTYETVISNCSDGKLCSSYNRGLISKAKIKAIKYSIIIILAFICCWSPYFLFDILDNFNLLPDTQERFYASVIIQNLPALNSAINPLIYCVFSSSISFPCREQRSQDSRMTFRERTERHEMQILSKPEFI
Luc counter: counter-screen: inhibitors of Kinase-Glo firefly luciferase | 200,000 compounds, 0.28% hits | Potency, µM (highest dose often 38.3 µM), for the others: top-dose activity change, negative = inhibition, actives largely listed as inhibitors | Q27757 | Kinase-Glo luciferase, ATP luminescence, 8 min; further: nearly all actives have a fitted effect of over 60% in size
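Kinase-Glo luciferase light output from ATP and luciferin was measured with 10 uM ATP, within the enzyme's linear range. Buffer: 50 mM imidazole pH 7.2, 50 mM KCl, 7 mM MgCl2, 0.01% Tween 20, 0.05% BSA; luminescence read after 8 min at ambient temperature.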
Numbers without * were called inactive; u = inconclusive; x = no result shown; ! = not confirmed by another sample; [ ] = dose if it differs, or a comment. In the library only some 3.3% were active in any assay of this set; here they are far more common. The call rests on the fitted dose curve; in most records, active means well fitted curve in the direction sought with a large enough effect; inconclusive means small, poorly fitted or top-dose-only effect, or another doubt; inactive means no such curve, though single readings can be large; an effect the other way counts as inactive or inconclusive. On the % scale 0 is the no-effect control and ±100 the full control effect; potency means the concentration at half of the fitted maximal effect.

SMILES	Tau fibril FP	Tau fluor counter	Tau ThT inhib	NPSR antagonist	Luc counter
Cc1ccccc1CCNC(=O)C1CCN(S(=O)(=O)c2ccc3c(ccn3C)c2)CC1	-9%	-6%	10%	x	x
CCCN1C/C(=C/c2ccc3c(c2)OCO3)C(=O)/C(=C/c2ccc3c(c2)OCO3)C1	u	-22%	22µM*	-40%	3%
COc1cc(/C=C2\SC(=O)N(c3ccccc3Cl)C2=O)cc([N+](=O)[O-])c1O	-11%	16µM*[quencher]	4µM*	u	-3%
N#C/C(=C\c1ccc(F)cc1)C(=O)NCC1CCCO1 (stereo unspecified)	-2%	-2%	-2%	x	x
Cc1ccccc1CN1C2=NCCN2C(=O)C2=C1CCN(Cc1ccccc1)C2	x	x	x	x	-2%[7.66 µM]
CNc1nc(-c2ccc([N+](=O)[O-])cc2)cs1	11%	-13%	13µM*	-14%[46.1 µM]	-4%
C=C(C)C(=O)c1cccs1	-3%	-8%	-3%	x	2%
CC(=O)Nc1ccc(C(=O)/C=C/c2ccco2)cc1	u	u	u	-2%	-3%
C=CCn1c(C)cc(C(=O)COC(=O)c2ccc(N)c([N+](=O)[O-])c2)c1C	-9%	25µM*[quencher]	u	-7%	-1%
Cc1ccc(NC(=S)N/N=C/c2c(C)[nH]c3ccccc23)cc1	9%	14µM*[quencher]	u	-50%	5%
O=C(NCCSCc1cccc(Cl)c1)C1CCN(S(=O)(=O)Cc2ccccc2)CC1	-7%	-2%	-1%	x	x
CC(=O)c1ccc(OC(=O)CCc2nc3ccccc3s2)cc1	u	-16%	16µM*	4%	-6%
COc1ccc(/C=N/Nc2ccc([N+](=O)[O-])cc2S(=O)(=O)N2CCN(C)CC2)cc1	-8%	-7%	u	-13%	-2%
O=C(O)c1ccc(-c2cccc([N+](=O)[O-])c2)o1	1%	7%	-15%	19%	x
COc1ccc(NC(=O)/C(Cl)=C(/Cl)S(=O)Cc2ccc(Cl)cc2)cn1 (stereo unspecified)	u	-17%	u	7.9µM*	-2%
Cc1ccc(NC(=O)COc2ccccc2C(=O)Nc2ccccc2)cc1Cl	4.5µM*	u	-1%	-41%	0%
COc1ccccc1CNC(=O)CN1C(=O)CSc2c1c(C)nn2-c1ccccc1	-4%	-12%	-4%	x	x
CSC(SC)=C(C#N)C(=O)c1ccccc1	14µM*	-19%	20µM*	u	x
CCOC(=O)c1c(C)[nH]c(C)c1S(=O)(=O)N1CCC(C(=O)NCc2cccc(C)c2)CC1	-7%	-25%	-15%	x	x
O=C1CC(C(=O)Nc2ccccc2)S/C(=N\NC(=O)c2ccccc2Cl)N1 (stereo unspecified)	-4%	-5%	1%	24%	-3%
COc1ccc(Nc2nc(-c3c[nH]c4ccccc34)cs2)cc1	u	13µM*[quencher]	8.9µM*	-11%	-1%
Nc1nc2ncc(=O)[nH]c2c(=O)[nH]1	-6%	-12%	u	x	-5%
CC(C(=O)NCc1ccccc1Cl)n1ccc2cc(S(=O)(=O)N3CCCCC3)ccc21 (stereo unspecified)	-5%	-13%	14%	x	x
Cc1ccc(S(=O)(=O)c2c(N)n(/N=C/c3ccco3)c3nc4ccccc4nc23)cc1C	u	u	16µM*	u	4%
CC1(OC(=O)CCc2ccccc2)C(=O)C=C2C=C(c3ccc(C#N)cc3)N(Cc3ccccc3)C=C2C1=O (stereo unspecified)	u	-3%[11.6 µM]	8.9µM*!	-42%	-3%[7.66 µM]
C=CCSC1=N/C(=C\C=C\c2ccco2)C(=O)S1	u	u	13µM*	-9%[46.1 µM]	-1%
Cc1cccc(-n2nnc(-c3nc(-c4cccs4)no3)c2N)c1C	-14%	0%	0%	x	x
O=C(NCc1cccc(Cl)c1)c1ccc2c(Cl)c3c(nc2c1)CCCC3	4%	-11%	-8%	x	x
Cc1nccc(-c2cccc(NC(=O)Nc3ccc(Cl)cc3)c2)n1	u	u	-5%	7%[7.67 µM]	x
O=C(Cc1cccs1)N/N=C/C=C/c1ccco1	u	u	25µM*	-33%	-1%

Screens: PubChem, National Center for Advancing Translational Sciences (NCATS)
